Where “and” joins values, the source holds several entries; their conditions need not be identical. Equal entries are not always repeated. Results filed as inconclusive are left out. Unmarked numbers belong to inactive results. Calls of active or inactive are those of the source. Calls follow the shape of the dose curve; as a rule, active = well fitted curve in the direction sought with a large enough effect; inconclusive = small, poorly fitted or top-dose-only effect, or another doubt; inactive = no such curve, though single readings can be large; an effect the other way counts as inactive or inconclusive.

The nature of assay [1]: Viability qHTS for spleen associated tyrosine kinase inhibitor (SYKi) naive MV4-11 cells (AID 1963823). Also: nearly all actives have a fitted effect of over 40% in size. In outline: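 SYKi-naive MV4-11 AML cells, 500 per well, were exposed to library compounds for 72 hr at 37 C, 5% CO2. Viability was then read by CellTiter-Glo luminescence after 10 min at room temperature.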
Assay [2] in a line: Viability qHTS for spleen associated tyrosine kinase inhibitor (SYKi) drug resistant MV4-11 cells (AID 1963824). Also: nearly all actives have a fitted effect of over 35% in size. In a few lines:
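CellTiter-Glo luminescence, read 10 min after reagent addition, reports viability after a 72 hr compound exposure. Cells are an MV4-11 line made resistant to SYK inhibition, seeded at 500 per well onto compound-containing plates.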

The nature of assay [3]: Quantitative highthroughput screen to assess conditional lethalithy of NOMO1 cells grown in RPMI1640 with untreated serum (RPMI+s) (AID 1963876). Also: nearly all actives have a fitted effect of over 35% in size.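 As to Viability: 100% = DMSO wells and 0% = empty wells without cells.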 In outline:
(§1)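 Each medium arm—HPLM with 10% dialyzed FBS, or RPMI1640 with 5 mM glucose and 10% untreated or dialyzed FBS—was screened against an 11-point, 3-fold compound titration for 48 h at 37 °C, with CellTiter-Glo luminescence as endpoint.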

Assay [4] is described as follows: Quantitative highthroughput screen to assess conditional lethalithy of NOMO1 cells grown in RPMI1640 with dialyzed fetal bovine serum (RPMI+ds) (AID 1963877). Also: nearly all actives have a fitted effect of over 30% in size.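 As to Viability: series mostly up to about 46 µM; 100% = DMSO control wells and 0% = empty wells.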 In outline:
as §1

Assay [5] is described as follows: Quantitative highthroughput screen to assess conditional lethalithy of NOMO1 cells grown in Human Plasma-Like Medium with dialyzed fetal bovine serum (HPLM+ds) (AID 1963878). Also: nearly all actives have a fitted effect of over 35% in size.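 As to Viability: 100% = DMSO wells and 0% = empty wells on each plate.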 In outline:
as §1

Assay [6] can be described thus: Quantitative highthroughput screen to assess conditional lethalithy of P12 Ichikawa cells grown in Human Plasma-Like Medium with dialyzed fetal bovine serum (HPLM+ds) (AID 1963879). Also: nearly all actives have a fitted effect of over 35% in size. As to Viability: series mostly up to about 46 µM. Conditions: Potency: viability. In outline: as §1
Assay [7] can be described thus: Quantitative highthroughput screen to assess conditional lethalithy of P12 Ichikawa cells grown in RPMI1640 with dialyzed fetal bovine serum (RPMI+ds) (AID 1963880). Also: nearly all actives have a fitted effect of over 35% in size.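 As to Viability: 100% = DMSO wells and 0% = empty wells on each plate.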 Conditions: Potency: P12-Ichikawa viability. In a few lines: as §1
A short description of assay [8]: Quantitative highthroughput screen to assess conditional lethalithy of P12 Ichikawa cells grown in RPMI1640 with untreated serum (RPMI+s) (AID 1963881). Also: nearly all actives have a fitted effect of over 35% in size.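 As to Viability: series mostly up to about 46 µM; 100% = DMSO wells and 0% = empty wells without cells.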 To be noted: Potency: viability. In outline:
as §1

Assay [9] in a line: Cellular viability qHTS for adrenocortical cancer (ACC) cell line SW-13 (AID 1963989). Also: nearly all actives have a fitted effect of over 65% in size.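 As to activity (max response): cells grown in serum-free medium with ITS supplement; % is scaled to controls: 0 for no effect and ±100 for the full control effect.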 To be noted: SW-13 ACC cells viability, CellTiter-Glo, 48 h; activity (max response): hits give low values. In outline: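 SW-13 cells in ITS-supplemented serum-free DMEM were plated overnight, then exposed for 48 h at 37C to compound titrations (up to 46 uM final). Viability was read by CellTiter-Glo luminescence; four-parameter logistic fits gave IC50 and efficacy.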

A short description of assay [10]: Cellular viability qHTS for adrenocortical cancer (ACC) cell line NCI-H295R (AID 1963990). Also: nearly all actives have a fitted effect of over 60% in size. In a few lines:
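Luminescent ATP read-out (CellTiter-Glo, 20 min RT) after 48 h drug exposure of NCI-H295R cells; a titration up to 46 uM final. Data normalized to doxorubicin (100% inhibition) and DMSO (0%); 4-parameter fit gives IC50, max response.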

Assay [11] can be described thus: Quantitative highthroughput screen to assess conditional lethalithy of SEM cells grown in Human Plasma-Like Medium with dialyzed fetal bovine serum (HPLM+ds) (AID 1963882). Also: nearly all actives have a fitted effect of over 35% in size. As to Viability: series mostly up to about 46 µM. In outline:
as §1

Assay [12] is described as follows: Quantitative highthroughput screen to assess conditional lethalithy of SEM cells grown in RPMI1640 with unreated serum (RPMI+s) (AID 1963883). Also: nearly all actives have a fitted effect of over 35% in size.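 As to Viability: 100% = DMSO wells and 0% = empty wells without cells.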 In a few lines: as §1
Assay [13] can be described thus: Quantitative highthroughput screen to assess conditional lethalithy of SEM cells grown in RPMI1640 with dialyzed fetal bovine serum (RPMI+ds) (AID 1963884). Also: nearly all actives have a fitted effect of over 35% in size.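 As to Viability: series mostly up to about 46 µM; 100% = DMSO control wells and 0% = empty wells without cells.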 In a few lines: as §1
Potency is read from the fitted curve at half-maximal effect.

For the compound `Cc1ccc2c(=O)c3cccc(CC(=O)O)c3oc2c1C`, the Potency is 2.95 µM (active) in assay [1] and 0.934 µM (active) in assay [2]. Moreover, the Potency result in [3], in assay [4], in [5], in [6], in assay [7] and in assay [8] was “inactive” in each case. For the same compound, in assay [10], the Potency result was “inactive”. The activity (max response) in assay [9] is -13.4%.
On to `Cc1noc(-c2ccc(CSCCC(=O)O)cc2)c1NC(=O)OC(C)c1ccccc1Cl` (configuration not stated), for which the Potency entry in assay [1], in [2], in assay [3], in assay [4], in assay [5] and in assay [7] was “inactive” each time. Besides, the Potency result in assay [11], in [12], in assay [13] and in assay [10] was “inactive” throughout. In addition, the Potency in assay [6] is 18.7 µM (active). The activity (max response) in assay [9] was -1.37%.
As for `O=c1cc(O)c(Cl)c[nH]1`, the Potency result in [1], in assay [2] and in [10] was “inactive” each time. Further, the Potency in assay [3] was 7.43 µM (active); in assay [4] it was 8.33 µM (active); in assay [5], 5.26 µM (active); in [6], 7.43 µM (active); in assay [7], 14.8 µM (active); in assay [8], 8.33 µM (active). Also, the activity (max response) in assay [9] was 20.2%.
In the case of `OCCC#Cc1nc(-c2ccc(F)cc2)c(-c2ccncc2)n1CCCc1ccccc1`, the Potency in assay [1] is 20.6 µM (active); in [2] it was 10.3 µM (active) and 11.8 µM (active); in assay [13] it was 18.7 µM (active). Besides, the Potency result in [3], in assay [4], in assay [5], in assay [6], in assay [7] and in assay [11] was “inactive” throughout. The Potency entry in [12] was “inactive”.
With `COc1cc(Nc2ncc(F)c(Nc3ccc4c(n3)N(COP(=O)(O)O)C(=O)C(C)(C)O4)n2)cc(OC)c1OC`, the Potency is 92 nM (active) and 259 nM (active) and 83.3 nM (active) in assay [1]; 130 nM (active) and 461 nM (active) and 148 nM (active) in [2]; 14.1 µM (active) in assay [9]; 15.8 µM (active) in [10]. Further, the Potency result in assay [3], in [4], in [5], in assay [6], in assay [7] and in [8] was “inactive” throughout.
Regarding `CN1c2ccccc2C(=O)N2CCc3c([nH]c4ccccc34)C21` (configuration not stated), the Potency in [1] was 1.64 µM (active); in assay [2], 1.16 µM (active); in [9], 2.24 µM (active); in [10], 1.78 µM (active). Moreover, the Potency entry in assay [3], in [4], in [5], in assay [6], in [8] and in assay [11] was “inactive” each time. The Potency result in assay [12] and in assay [13] was “inactive” in each case.
Regarding `CCC(C)SSc1ncc[nH]1` (configuration not stated), the Potency in [1] was 9.34 µM (active); in assay [2] it was 8.33 µM (active); in [3], 18.7 µM (active); in [4], 23.5 µM (active); in assay [5], 14.8 µM (active); in [6], 18.7 µM (active). The results for the Potency in [7], in [8] and in assay [10] were 13.2 µM (active), 18.7 µM (active) and 20 µM (active), respectively.
Take `CC(C)OC(=O)C(C)(C)Oc1ccc(C(=O)c2ccc(Cl)cc2)cc1`: the Potency result in assay [1], in [2], in [3], in [4], in [5] and in [6] was “inactive” in each case. For the same compound, the Potency result in assay [7], in assay [8] and in assay [10] was “inactive” throughout.
Turning to `Cc1ccc(CN2CCNCC2)cc1NC(=O)CNc1ccc(F)c(F)c1`, the Potency result in [1], in [2], in assay [3], in assay [4], in assay [5] and in [6] was “inactive” throughout. The Potency entry in assay [7], in [11], in assay [12], in assay [13] and in [10] was “inactive” each time.
As for `CCN(CC)CCNC(=O)c1ccc2nc(-c3ccccc3)c(-c3ccc(CN4CCC(n5c(=O)[nH]c6ccccc65)CC4)cc3)nc2c1`, the Potency is 2.06 µM (active) and 3.32 µM (active) in assay [1]; 2.59 µM (active) and 3.32 µM (active) in [2]; 8.33 µM (active) in [3]; 11.8 µM (active) in assay [4]; 2.35 µM (active) in [5]; 2.35 µM (active) in assay [6]. Further, the Potency is 4.69 µM (active) in [8]; 0.166 µM (active) in assay [11]; 0.0526 µM (active) in [12]; 0.166 µM (active) in assay [13]; 6.31 µM (active) in assay [9]; 3.98 µM (active) in assay [10].
Consider `CN1C(=O)C(Cc2c[nH]c3ccccc23)NC1=S` (configuration not stated), for which the Potency result in assay [1], in [3], in assay [4], in [5], in [6] and in assay [7] was “inactive” in each case. Moreover, the Potency entry in assay [10] is “inactive”. Besides, the Potency in assay [2] was 8.33 µM (active).
For the compound `c1cc(OCCN2CCCCC2)cc(-c2n[nH]c3ccc(-c4ncn[nH]4)cc23)c1`, the results for the Potency in assay [1] and in [2] were 0.651 µM (active) and 1.16 µM (active), respectively. Besides, the Potency entry in assay [3], in assay [4], in assay [5], in assay [6], in assay [7] and in assay [8] was “inactive” each time. Besides, the Potency result in assay [10] is “inactive”.
`CCc1cc(C(N)=S)ccn1`: the Potency entry in assay [1], in [2], in [3], in [4], in [5] and in [8] was “inactive” each time. Also, the Potency entry in assay [10] is “inactive”. Further, the Potency was 14.8 µM (active) in [6], 8.33 µM (active) in assay [7] and 7.43 µM (active) in [13]. Moreover, the activity (max response) in [9] is 3.73% and -4.72%.
Regarding `O=c1[nH]nc(OCCCc2ccc(Cl)cc2)c(NCc2cccnc2)c1Br`, the Potency in assay [1] is 4.11 µM (active); in assay [2], 4.11 µM (active); in [3], 11.8 µM (active); in assay [4] it was 5.9 µM (active); in assay [5], 2.96 µM (active); in assay [6] it was 5.9 µM (active). The Potency was 5.26 µM (active) in assay [7], 6.62 µM (active) in assay [12], 14.8 µM (active) in [13] and 7.94 µM (active) in assay [9].
As for `CCc1cccc2c3c([nH]c12)C(CC)(CC(=O)O)OCC3` (configuration not stated), the Potency result in assay [1], in assay [2], in assay [3], in assay [4], in assay [5] and in assay [6] was “inactive” each time. Further, the Potency entry in assay [7] and in [8] was “inactive” throughout. The activity (max response) in assay [9] is 7.18%.

The record behind these values is PubChem BioAssay (NCATS).
